PubChem BioAssay AID602250 (The Scripps Research Institute Molecular Screening Center, 2012)
The whole screen tested about 360,000 compounds, of which about 2,200 (0.61%) were called active. Shown is part of a subset that was picked to be rich in actives. Unmarked numbers belong to inactive results.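 Rule for the calls: active = inhibition above a per-plate cutoff, the plate's mean sample inhibition plus 3 SD (cut at about 24% in these data); inactive = the rest.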

Experiment: calcium signal blockers in parental CHO-K1 cells – cell-based, Fluo-8 calcium fluorescence, full deck, 1536-well, counter-screen for M1 antagonist project, primary screen (AID 602250);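 note: 0% = DMSO plus EC80 ATP and 100% = DMSO alone without ATP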
Conditions: ATP-induced calcium, Fluo-8 fluorescence, at 3 µM, active compounds read high

| Compound | inhibition |
| --- | --- |
| O=C(Nc1ccc(-c2ccc3nncn3n2)cc1)C1CCCCC1 | -5.78% |
| Cc1nn(-c2ccccc2)c(C)c1/C=N/NC(=O)CSc1nc2ccccc2c(=O)n1-c1ccccc1 | 14.8% |
| COc1ccc(NS(=O)(=O)c2ccc(Oc3c(C#N)cccc3C#N)cc2)cc1 | 49.1% (active) |
| Cc1c(NC(=O)Nc2ccccc2Cl)sc(=S)n1C | 24.7% (active) |
| CN1OC[C@@H]2CN(C(=O)C(C)(C)C)[C@H](c3ccc(-n4ccnc4)cc3)C[C@@H]21 | 28.2% (active) |
| O=S(=O)(Nc1ccccc1Br)c1cccs1 | -11% |
| CN(N)c1nc(N2CCCC2)nc(N2CCCC2)n1 | 25.6% (active) |
| CCc1ccccc1NC(=O)CN1CCN(C(=O)c2cc(C3CC3)nn2-c2ccccc2)CC1 | -11.2% |
| COc1ccccc1OCC(=O)OCc1cc(-c2ccco2)on1 | -11.2% |
| CC(=O)NCCc1ccc(S(=O)(=O)Nc2ccc(C)c(S(=O)(=O)N3CCOCC3)c2)cc1 | 11% |
| CCOC(=O)C1CCN(C(=O)c2ccc3c(=O)n4nc(Nc5ccccc5CC)sc4nc3c2)CC1 | -9.89% |
| Cc1nc(CN(C)C(=O)CC2C(=O)NCCN2Cc2ccc(F)cc2)cs1 (configuration not stated) | -6.22% |
| Cc1ccccc1CSCCNC(=O)c1ccc(N(C)S(=O)(=O)c2ccccc2)cc1 | -7.28% |
| Cc1ccc(C(=O)N/C(=C\c2ccco2)C(=O)NC2CCS(=O)(=O)C2)cc1 (configuration not stated) | -6.64% |
| CN(C)c1ccc(/C=C2\NC(=S)N(Cc3ccccc3)C2=O)cc1 | 53.4% (active) |
| O=C(Nc1ccc([N+](=O)[O-])cc1)OCCc1ccccn1 | -2.63% |
| NS(=O)(=O)c1ccc(NC(=O)COC(=O)C2(c3ccc(F)cc3)CCCC2)cc1 | 31.1% (active) |
| CN(Cc1ccccc1F)C(=O)C(Cc1ccccc1)NC(=O)c1ccccc1 (configuration not stated) | 31.8% (active) |
| Cc1cc(C)cc(C(=O)N(CCc2ccccc2)C2=CC3CCC(C2)N3C)c1 (configuration not stated) | -5.45% |

| Compound | inhibition |
| --- | --- |
| Cc1cc(=O)n2nc(N3CCCC(C(=O)NCc4ccc(Cl)cc4)C3)sc2n1 (configuration not stated) | -0.44% |
| C[C@H](NC(=O)[C@@H]1CCCN1C(=O)[C@@H]1CCCN1C(=O)c1ccccc1)c1ccccc1 | -24.1% |
| CN(C(=O)CN1C(=O)NC(C)(CCc2ccccc2)C1=O)c1ccccc1 (configuration not stated) | -3.27% |
| CC(C)(C)n1nnnc1C(c1ccc2ncccc2c1)N1CCSCC1 (configuration not stated) | -9.5% |
| CCOC(=O)C1=CC[C@@H](c2ccccc2)N(S(=O)(=O)c2ccc(C)cc2)[C@H]1c1ccc(CC)cc1 | 11.1% |
| NC1=NC2(CCCCC2)N(c2ccc(F)cc2F)C(N)=N1 | 13.8% |
| CC(=O)c1cccc(NC(=O)C2CCCN2S(=O)(=O)c2cccc3nsnc23)c1 (configuration not stated) | 5.27% |
| COCC(C)NC(=O)c1ccc(-n2nc(C(F)(F)F)cc2-c2cccs2)cc1 (configuration not stated) | -4.35% |
| CN(C)c1ccc(CSc2ccccc2)cc1 | -21.6% |
| COc1ccc(C(=O)C2CCCN(C(=O)c3cc(C)on3)C2)cc1F (configuration not stated) | -2.55% |
| CCN(C(=O)COC(=O)c1c(NC(C)=O)sc(C)c1C)C1CCS(=O)(=O)C1 (configuration not stated) | -7.84% |
| COc1ccc(C(C#N)Nc2ccccc2C)cc1 (configuration not stated) | -8.31% |
| O=C(CN(c1ccc2c(c1)OCCO2)S(=O)(=O)c1ccccc1)Nc1ccc2c(c1)OCO2 | 30.7% (active) |
| COC(=O)c1ccccc1NC(=O)CN(Cc1ccc(Cl)cc1)S(C)(=O)=O | -17.4% |
| O=C(Nc1ccccc1C(=O)NCC1CCCO1)c1ccccc1F (configuration not stated) | -7.11% |
| O=C(Nc1ccc2ccccc2c1)Nc1ccc2snnc2c1 | 32.6% (active) |
| CCCCC(=O)N1CC2(C)CN(C(=O)CCCC)CC(C)(C1)C2=O | -5.12% |
| CCCc1cc(=O)[nH]c(SCC(=O)Nc2sc3c(c2C#N)CCCC3)n1 | 5.46% |
| O=C(Cc1ccc(S(=O)(=O)N2CCOCC2)s1)N1CCN(c2ccc(C(F)(F)F)cc2[N+](=O)[O-])CC1 | 5.21% |

| Compound | inhibition |
| --- | --- |
| CC(C)Oc1ccc(CC(=O)NNC(=S)Nc2ccc(Br)cc2)cc1 | -8.93% |
| CC1(C)CC(=O)C(N=Nc2c(F)cccc2F)=C(O)C1 | -15.2% |
| O=C(NCC(=O)N1CCN(c2ncc(C(F)(F)F)cc2Cl)CC1)c1ccc(Br)o1 | -11.5% |
| O=C(CSc1nnc2ccc(-c3ccncc3)nn12)N1CCCCC1 | -8.71% |
| OC(COc1ccccc1)CN1CCN(c2cccc(Cl)c2)CC1 (configuration not stated) | -14.9% |
| CCC1=NN(C(=O)Cc2ccc([N+](=O)[O-])cc2)C(O)(c2ccc(Br)cc2)C1 (configuration not stated) | -13.2% |
| CCC(=O)N1c2ccc(S(=O)(=O)CCC(=O)N3CCN(c4ccccc4)CC3)cc2CC1C (configuration not stated) | 24.5% (active) |
| O=C(Nc1ccc(Cl)cc1)OCc1cc(-c2ccccc2)on1 | 7.62% |
| CN(c1ccccc1)S(=O)(=O)c1ccc(Cl)c(C(=O)OCC(N)=O)c1 | 4.64% |
| COc1ccc(NS(=O)(=O)c2ccc(N3CCN(CCO)CC3)c([N+](=O)[O-])c2)cc1 | 4.94% |
| CC(=O)c1ccc(NC(=O)C2CCCN2S(=O)(=O)c2cccs2)cc1 (configuration not stated) | 24% (active) |
| COc1ccc(CN(C)C(=O)c2cc(-c3ccc(C)cc3C)nc3ccccc23)c(OC)c1OC | 5.32% |
| CCn1c(=S)[nH]c2cc(S(=O)(=O)N3CCOCC3)ccc21 | -3.41% |
| COc1ccc(C(=O)NC(=S)N2CCNC(=O)C2CC(=O)OC(C)C)cc1 (configuration not stated) | -6.8% |
| COc1cc(C(=O)NCc2cc3cc(Cl)ccc3n2C)cc(OC)c1OC | -7.3% |
| O=C(NCC(c1cccs1)N1CCOCC1)c1cc(Cl)ccc1[N+](=O)[O-] (configuration not stated) | 10.5% |
| OCCc1ccc(NCCc2ccco2)cc1 | 29.2% (active) |
| O=C(NCCN=C1NS(=O)(=O)c2ccccc21)c1ccc(S(=O)(=O)N2CCOCC2)cc1 | 2.91% |
| O=C1CC(c2ccccc2)=NN1c1ccc([N+](=O)[O-])cc1 | 26.7% (active) |
